Experimental data reported in PubChem BioAssay (EPA / NIEHS).
Records with an inconclusive call do not appear. Active and inactive are the calls of the source. The calls were made as follows, unless noted: active = hit-call score of the fitted dose curve at least 0.9, where 1 is the maximum; inactive = score below 0.9.

Columns and labels:
[1] = target: human Vitamin D Receptor (VDR), VDR (gene 7421) (UniProt P11473); assay: ATG_VDR_TRANS: Attagene TRANS-FACTORIAL HepG2 Assay for human Vitamin D Receptor (VDR) (AID 2283022; active = hit-call score of the fitted dose curve at least 0.9, where 1 is the maximum)
human Vitamin D Receptor (VDR), VDR (gene 7421), sequence (P11473 whole entry, looked up, the tested form may be a part): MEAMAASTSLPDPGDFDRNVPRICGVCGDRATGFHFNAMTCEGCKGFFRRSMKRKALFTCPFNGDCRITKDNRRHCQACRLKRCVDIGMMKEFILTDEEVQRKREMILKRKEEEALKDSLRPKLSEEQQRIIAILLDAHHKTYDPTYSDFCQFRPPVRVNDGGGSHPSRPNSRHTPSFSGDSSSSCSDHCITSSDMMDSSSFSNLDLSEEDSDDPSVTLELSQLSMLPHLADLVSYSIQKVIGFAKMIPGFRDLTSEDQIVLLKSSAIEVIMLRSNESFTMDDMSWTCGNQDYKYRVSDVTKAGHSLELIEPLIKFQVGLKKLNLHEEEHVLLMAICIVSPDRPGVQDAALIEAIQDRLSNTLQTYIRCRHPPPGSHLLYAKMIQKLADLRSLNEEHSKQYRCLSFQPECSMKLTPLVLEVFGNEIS
How it was run: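 Transactivation by an exogenous VDR-Gal4 chimera in transiently transfected HepG2 cells was measured as reporter transcript level 24 hours after chemical treatment. RT-PCR products were analysed by capillary electrophoresis and fitted in the positive direction relative to DMSO.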

[2] = BSK_3C_SRB: Viability Assessment in the BioMAP Diversity Plus: 3C Assay (AID 2283023); conditions: primary human endothelial cells (HUVEC);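 also: fitted both ways against DMSO so a hit may be signal rise or drop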
How it was run: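 Cytotoxicity readout in parallel HUVEC 3C cultures: after 24 h compound exposure, cells fixed with 10% TCA, stained with 0.1% SRB and read at 560 nm. Gain or loss relative to DMSO fitted.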

[3] = read-out: Matrix Metallopeptidase 1 (MMP1), MMP1 (gene 4312); assay: BSK_BE3C_MMP1: BioMAP Diversity Plus: BE3C Assay for Matrix Metallopeptidase 1 (MMP1) Biomarker Activity (AID 2283024); conditions: primary human bronchial epithelial cells; actives raise or lower the signal
How it was run: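 Human bronchial epithelial cells (BE3C system) exposed to compound for 24 h; MMP1 then quantified by ELISA. Activity was fitted in both directions relative to DMSO.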

[4] = BSK_3C_Vis: BioMAP Diversity Plus: 3C Assay for Morphology Visualization (AID 2283025); conditions: primary human endothelial cells (HUVEC);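 also: fitted both ways so gain or loss versus DMSO counts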;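 as to AC50: light microscopy image of cell morphology used as background control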
How it was run: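 Chemicals were added to primary human umbilical vein endothelium, cells were incubated 24 h, and morphology was then visualized by light microscopy. Gain or loss of signal was fitted bidirectionally relative to DMSO.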

[5] = read-out: Pselectin, SELP (gene 6403); assay: BSK_4H_Pselectin: BioMAP Diversity Plus: 4H Assay for Pselectin Biomarker Activity (AID 2283026); conditions: primary human endothelial cells (HUVEC); actives raise or lower the signal
How it was run: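 ELISA read-out of P-selectin on human umbilical vein endothelium after 24 h of dosing. Values derive from bidirectional fitting relative to DMSO. Parallel SRB protein staining flagged overt cytotoxicity.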

[6] = BSK_4H_SRB: Viability Assessment in the BioMAP Diversity Plus: 4H Assay (AID 2283027); conditions: primary human endothelial cells (HUVEC);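 also: cells exposed to compound for 24 h before staining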;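 as to AC50: curves fitted both ways versus DMSO so AC50 may be loss or gain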
How it was run: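 Human umbilical vein endothelial cells, 24 h after chemical dosing; total protein measured by 0.1% sulforhodamine B staining after 10% TCA fixation, read at 560 nm. Bidirectional fitting against DMSO.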

[7] = BSK_BE3C_SRB: Viability Assessment in the BioMAP Diversity Plus: BE3C Assay (AID 2283028); conditions: primary human bronchial epithelial cells
How it was run: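 Cytotoxicity read-out: SRB (0.1%) staining of TCA-fixed (10%) human lung bronchial epithelial cells, absorbance 560 nm, 24 h post-dosing. Curves fitted both directions relative to DMSO.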

[8] = read-out: Thrombomodulin, THBD (gene 7056); assay: BSK_3C_Thrombomodulin: BioMAP Diversity Plus: 3C Assay for Thrombomodulin Biomarker Activity (AID 2283029); conditions: primary human endothelial cells (HUVEC); actives raise or lower the signal
How it was run: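 Read-out is ELISA of thrombomodulin on human umbilical vein endothelium 24 h after chemical dosing. Gain or loss of signal is scored relative to DMSO. Overt cytotoxicity is checked in parallel cultures by sulforhodamine B staining.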

[9] = read-out: Urokinase-type plasminogen activator receptor (uPAR), PLAUR (gene 5329); assay: BSK_4H_uPAR: BioMAP Diversity Plus: 4H Assay for Urokinase-type plasminogen activator receptor (uPAR) Biomarker Activity (AID 2283030); conditions: primary human endothelial cells (HUVEC); actives raise or lower the signal
How it was run: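 uPAR level read by ELISA on HUVEC cultures (BioMAP 4H) 24 h post-dosing, analyzed for gain or loss relative to DMSO. Parallel SRB staining assessed overt cytotoxicity.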

[10] = read-out: Vascular endothelial growth factor receptor 2 (Homo sapiens) (UniProt P35968); assay: BSK_4H_VEGFRII: BioMAP Diversity Plus: 4H Assay for Vascular endothelial growth factor receptor 2 (VEGFR2) Biomarker Activity (AID 2283031); conditions: primary human endothelial cells (HUVEC); actives raise or lower the signal
How it was run: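 Measured by ELISA after 24 h of compound treatment: VEGFR2 on primary human umbilical vein endothelial cells, fitted in both directions relative to DMSO. Parallel cultures received SRB staining (560 nm) for overt cytotoxicity.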

[11] = read-out: Human Leukocyte Antigen - DR isotype (HLADR), HLA-DRA (gene 3122); assay: BSK_BE3C_HLADR: BioMAP Diversity Plus: BE3C Assay for Human Leukocyte Antigen - DR isotype (HLADR) Biomarker Activity (AID 2283032); conditions: primary human bronchial epithelial cells; actives raise or lower the signal
How it was run: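 ELISA read-out of HLA-DR on human lung bronchial epithelial primary cells, measured 24 h post-dosing. Both increases and decreases were scored relative to DMSO vehicle.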

[12] = read-out: Vascular cell adhesion molecule 1 (VCAM1), VCAM1 (gene 7412); assay: BSK_4H_VCAM1: BioMAP Diversity Plus: 4H Assay for Vascular cell adhesion molecule 1 (VCAM1) Biomarker Activity (AID 2283033); conditions: primary human endothelial cells (HUVEC); actives raise or lower the signal
How it was run: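 ELISA read-out of VCAM-1 on human umbilical vein endothelium 24 hours after chemical dosing; gain or loss of signal was fitted relative to DMSO, with sulforhodamine B staining of parallel cultures flagging overt cytotoxicity.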

[13] = read-out: Interferon-gamma inducible Protein 10 (IP10), CXCL10 (gene 3627); assay: BSK_BE3C_IP10: BioMAP Diversity Plus: BE3C Assay for Interferon-gamma inducible Protein 10 (IP10) Biomarker Activity (AID 2283034); conditions: primary human bronchial epithelial cells; actives raise or lower the signal
How it was run: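 Chemical is dosed onto human lung bronchial epithelial primary cells, cultures are incubated 24 h, and IP-10 is then quantified by ELISA. Gain or loss of signal is fitted in both directions relative to DMSO.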

[14] = read-out: Monokine induced gamma interferon (MIG), CXCL9 (gene 4283); assay: BSK_BE3C_MIG: BioMAP Diversity Plus: BE3C Assay for Monokine induced gamma interferon (MIG) Biomarker Activity (AID 2283035); conditions: primary human bronchial epithelial cells; actives raise or lower the signal
How it was run: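 Primary human bronchial epithelial cells treated for 24 h; MIG levels measured by ELISA, fitted bidirectionally versus DMSO. Parallel SRB total-protein staining assessed cytotoxicity.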

[15] = read-out: Transforming growth factor beta 1 (TGFb1), TGFB1 (gene 7040); assay: BSK_BE3C_TGFb1: BioMAP Diversity Plus: BE3C Assay for Transforming growth factor beta 1 (TGFb1) Biomarker Activity (AID 2283036;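 also: TGF-b1 protein level measured by ELISA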); conditions: primary human bronchial epithelial cells; actives raise or lower the signal
How it was run: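 Primary human lung bronchial epithelial cells; compound exposure 24 h; TGF-b1 by ELISA; bidirectional fit, DMSO baseline. Parallel SRB total-protein staining for cytotoxicity.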

[16] = read-out: Plasminogen activator inhibitor-1 (PAI1), SERPINE1 (gene 5054); assay: BSK_BE3C_PAI1: BioMAP Diversity Plus: BE3C Assay for Plasminogen activator inhibitor-1 (PAI1) Biomarker Activity (AID 2283037); conditions: primary human bronchial epithelial cells; actives raise or lower the signal
How it was run: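 Primary human lung bronchial epithelial cells; chemical dosing; 24 h; PAI-1 measured by ELISA; bidirectional fit referenced to DMSO as negative control.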

[17] = read-out: urokinase plasminogen activator (uPA), PLAU (gene 5328); assay: BSK_BE3C_uPA: BioMAP Diversity Plus: BE3C Assay for urokinase plasminogen activator (uPA) Biomarker Activity (AID 2283038); conditions: primary human bronchial epithelial cells; actives raise or lower the signal
How it was run: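 ELISA for uPA on human primary bronchial epithelial cultures 24 h post-treatment, gain or loss against DMSO. Parallel SRB staining (0.1% after 10% TCA fixation, 560 nm) assessed overt cytotoxicity.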

[18] = read-out: Urokinase-type plasminogen activator receptor (uPAR), PLAUR (gene 5329); assay: BSK_BE3C_uPAR: BioMAP Diversity Plus: BE3C Assay for Urokinase-type plasminogen activator receptor (uPAR) Biomarker Activity (AID 2283039); conditions: primary human bronchial epithelial cells; actives raise or lower the signal;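 also: cells exposed to compound for one day before measurement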
How it was run: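 Human bronchial epithelial primary cells; chemical exposure 24 h; uPAR by ELISA; bidirectional fit vs DMSO control.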

[19] = read-out: Interleukin-6 (IL6), IL6 (gene 3569); assay: BSK_CASM3C_IL6: BioMAP Diversity Plus: CASM3C Assay for Interleukin-6 (IL6) Biomarker Activity for (AID 2283040); conditions: primary human coronary artery smooth muscle cells; actives raise or lower the signal
[20] = read-out: Tissue plasminogen activator (tPA), PLAT (gene 5327); assay: BSK_BE3C_tPA: BioMAP Diversity Plus: BE3C Assay for Tissue plasminogen activator (tPA) Biomarker Activity (AID 2283041); conditions: primary human bronchial epithelial cells; actives raise or lower the signal;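 also: tPA level quantified by ELISA one day after compound addition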
How it was run: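 Primary human lung bronchial epithelial cultures receive test chemical; after 24 h, tPA is quantified by ELISA, and gain or loss of signal is fitted bidirectionally relative to DMSO baseline.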

Measured: AC50

CN1CCCC1=O
inactive: all assays above

NC(=O)Cn1c(=O)cc(CCN2CCN(c3nccc4sccc34)CC2)c2ccc(F)cc21
active: [5] 3.25 µM | [6] 3.97 µM | [9] 0.496 µM | [12] 7.88 µM
not listed: [2]
inactive: all other assays above

COC(=O)c1ccc(O)cc1
not listed: [19]
inactive: all other assays above

CCOc1ccc2c(c1)C(C)=CC(C)(C)N2
active: [1] 150 µM
inactive: all other assays above

Cc1nc(-c2ccc3c(c2)CCN(CCC2CCC(NC(=O)/C=C/c4ccc(F)cc4)CC2)CC3)no1 (stereo unspecified)
inactive: [3] | [7] | [9] | [10] | [15] | [16] | [18] | [19] | [20]
active: [2] 6.26 µM | [4] 6.4 µM | [5] 5.65 µM | [6] 6.89 µM | [8] 9.3 µM | [11] 12.8 µM | [12] 9.3 µM | [13] 15 µM | [14] 13.5 µM | [17] 9.94 µM

Nc1ccccc1N
active: [12] 4.07 µM
inactive: all other assays above

CC(C)c1ccc(C(=O)N=C(N)N)cc1S(C)(=O)=O
not listed: [1]
inactive: all other assays above
